# Values without a mark were called inactive. Results filed as inconclusive are left out. Where a call stands in place of a potency, no number is given. The source made the active and inactive calls. Unless noted, calls come from the whole dose curve; as a rule, active = well fitted curve in the direction sought with a large enough effect; inconclusive = small, poorly fitted or top-dose-only effect, or another doubt; inactive = no such curve, though single readings can be large; an effect the other way counts as inactive or inconclusive.
# How the values were obtained:
# [1] = qHTS assay for measurement of the activity of small molecule inhibitors on Zika virus induced Caspase-3 activity in human iPSC derived neural progenitor cells (hNPCs) (AID 1224857); note: nearly all actives have a fitted effect of over 65% in size
# Method in brief: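 Zika virus (2 FFU/cell) infection of human iPSC-derived NPCs, 6 h, following 1 h compound preincubation. Read-out: Caspase-Glo 3/7 luminescence.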
# [2] = qHTS assay for measurement of the activity of small molecule inhibitors on Zika virus induced Caspase-3 activity in human astrocytoma cells (AID 1224859)
# Method in brief: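 Caspase activation in ZIKV-infected SNB-19 cells (2 FFU/cell, 6 h) measured by Caspase-Glo 3/7 luminescence after 30 min RT; compound pre-incubated 1 h; normalised to uninfected and infected controls.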
# [3] = P-glycoprotein substrates identified in KB-8-5-11 adenocarcinoma cell line, qHTS therapeutic library screen (AID 1346987); note: nearly all actives have a fitted effect of over 65% in size; note: potency is the fitted concentration of half-maximal effect
# Method in brief: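 KB-8-5-11: colchicine-selected sub-line of KB-3-1 over-expressing P-gp; assay medium lacked colchicine. 72 h drug exposure at 37 degree C, CellTiter-Glo.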
# [4] = NS1 protein of Zika virus - qHTS assay to identify small molecule inhibitors in human HEK 293 cells (AID 1347053); note: series mostly up to about 46 µM; nearly all actives have a fitted effect of over 55% in size
# Method in brief: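 HEK 293 cells pretreated with compound for 1 h, then infected with ZIKV MR766 (MOI 0.5) for 24 h at 37 C. NS1 detected by TR-FRET with two anti-NS1 antibodies; normalized to uninfected (0%) and infected (100%) wells.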
# [5] = Natriuretic polypeptide receptor (hNpr1) antagonism - Pilot counterscreen GloSensor control cell line (AID 1347045; calls by dose curve; note: series mostly up to about 38 µM)
# Method in brief: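 HEK293 cells carrying the GloSensor cGMP sensor (GIP/pGS-40F) were loaded with 2% GloSensor reagent for 2 h, exposed to compounds for 30 min, and then stimulated with 50 uM sodium nitroprusside for 20 min at room temperature.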
# [6] = target: Atrial natriuretic peptide receptor 2 (Homo sapiens) (UniProt P20594); assay: Natriuretic polypeptide receptor (hNpr2) antagonism - Pilot subtype selectivity assay (AID 1347050; calls by dose curve)
# Atrial natriuretic peptide receptor 2 (Homo sapiens), sequence (P20594 whole entry, looked up): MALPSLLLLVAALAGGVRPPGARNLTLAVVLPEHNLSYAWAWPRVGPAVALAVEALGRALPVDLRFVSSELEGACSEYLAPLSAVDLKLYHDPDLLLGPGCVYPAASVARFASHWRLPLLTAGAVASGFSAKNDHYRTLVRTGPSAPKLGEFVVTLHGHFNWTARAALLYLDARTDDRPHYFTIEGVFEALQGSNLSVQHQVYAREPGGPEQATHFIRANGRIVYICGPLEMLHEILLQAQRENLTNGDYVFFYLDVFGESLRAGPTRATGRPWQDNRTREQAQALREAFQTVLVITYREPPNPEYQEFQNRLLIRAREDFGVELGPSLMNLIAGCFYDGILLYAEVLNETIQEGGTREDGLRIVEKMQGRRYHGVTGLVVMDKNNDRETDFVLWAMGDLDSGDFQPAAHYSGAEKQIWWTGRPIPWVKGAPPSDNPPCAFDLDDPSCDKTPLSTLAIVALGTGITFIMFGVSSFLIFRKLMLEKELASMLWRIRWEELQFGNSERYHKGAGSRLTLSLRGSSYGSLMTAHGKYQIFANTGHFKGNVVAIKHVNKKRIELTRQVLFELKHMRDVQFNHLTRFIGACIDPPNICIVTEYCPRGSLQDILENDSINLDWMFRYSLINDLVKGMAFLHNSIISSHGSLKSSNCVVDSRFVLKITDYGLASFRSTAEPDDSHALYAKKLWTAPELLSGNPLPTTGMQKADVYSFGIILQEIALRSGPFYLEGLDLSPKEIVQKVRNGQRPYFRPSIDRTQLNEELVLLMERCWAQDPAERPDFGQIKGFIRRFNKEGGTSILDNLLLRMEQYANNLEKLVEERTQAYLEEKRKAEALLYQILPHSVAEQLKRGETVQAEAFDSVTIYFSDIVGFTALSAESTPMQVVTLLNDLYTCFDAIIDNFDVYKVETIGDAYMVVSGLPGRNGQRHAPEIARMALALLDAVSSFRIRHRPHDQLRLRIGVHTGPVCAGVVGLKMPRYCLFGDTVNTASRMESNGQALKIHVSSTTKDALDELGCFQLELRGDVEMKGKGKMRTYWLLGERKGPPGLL
# Method in brief: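 Pilot selectivity screen against hNpr2: HEK293 cGMP-sensor cells are treated with LOPAC1280 compounds, then with hNppC peptide at 1 nM final. The cGMP-driven luminescence change over 20 min at room temperature is the read-out.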
smiles,measurement,setting,value
COc1cc(C=O)ccc1O,Potency,[1],inactive
same,outcome,[2],inactive
same,Potency,[3],inactive
same,Potency,[4],inactive
O=C(OCC1(COC(=O)c2cccnc2)CCCC(COC(=O)c2cccnc2)(COC(=O)c2cccnc2)C1O)c1cccnc1,Potency,[1],inactive
same,outcome,[2],inactive
same,Potency,[3],inactive
same,Potency,[4],inactive
C[N+]1(CC2COC(c3ccccc3)(c3ccccc3)O2)CCCCC1 (stereo not given),Potency,[1],inactive
same,outcome,[2],inactive
same,Potency,[3],inactive
same,Potency,[4],inactive
O=C(Oc1ccccc1)c1ccccc1O,Potency,[1],inactive
same,outcome,[2],inactive
same,Potency,[3],inactive
same,Potency,[4],inactive
O=C(CCCCC(=O)Nc1c(I)cc(I)c(C(=O)O)c1I)Nc1c(I)cc(I)c(C(=O)O)c1I,Potency,[1],inactive
same,outcome,[2],inactive
same,Potency,[3],inactive
same,Potency,[4],inactive
Nc1ccc2cc3ccc(N)cc3nc2c1,Potency,[1],inactive
same,outcome,[2],inactive
same,Potency,[3],14.6 µM (active)
O=C1NC2CCCCN2C12CCN(CCCN1c3ccccc3CCc3ccc(Cl)cc31)CC2 (stereo not given),Potency,[1],inactive
same,outcome,[2],inactive
same,Potency,[3],16.4 µM (active)
COC(=O)C1=CO[C@@H](O)[C@@H]2C(CO)=CC[C@H]12,Potency,[1],inactive
same,outcome,[2],inactive
same,Potency,[3],inactive
same,Potency,[5],inactive
same,Potency,[6],inactive
same,Potency,[4],inactive
CN1CCC(Nc2ncc3ncnc(Nc4ccc(F)c(Cl)c4)c3n2)CC1,Potency,[1],inactive
same,outcome,[2],inactive
same,Potency,[3],inactive
Nc1c[n+](N2CCOCC2)no1,Potency,[1],inactive
same,outcome,[2],inactive
same,Potency,[3],inactive
same,Potency,[4],inactive
CC(C)C[C@H](NC(=O)CNC(=O)[C@H](Cc1ccc(O)cc1)NC(=O)[C@H](CO)NC(=O)[C@H](Cc1c[nH]c2ccccc12)NC(=O)[C@H](Cc1cnc[nH]1)NC(=O)[C@@H]1CCC(=O)N1)C(=O)N[C@@H](CCCN=C(N)N)C(=O)N1CCC[C@H]1C(=O)NCC(N)=O (stereo in doubt),Potency,[1],inactive
same,outcome,[2],inactive
same,Potency,[3],inactive
same,Potency,[4],inactive
CC(C)(C)C(O)/C=C/c1ccc2c(c1)OCO2 (stereo not given),Potency,[1],inactive
same,outcome,[2],inactive
same,Potency,[3],inactive
same,Potency,[4],inactive
Nc1nnnn1-c1ccccc1,Potency,[1],inactive
same,outcome,[2],inactive
same,Potency,[3],inactive
same,Potency,[4],inactive
COc1ccccc1N1CCN(CCN2C(=O)CC3(CCCC3)CC2=O)CC1,Potency,[1],inactive
same,outcome,[2],inactive
same,Potency,[3],inactive
same,Potency,[5],inactive
same,Potency,[6],inactive
same,Potency,[4],inactive
C[N+](C)(C)CCO,Potency,[1],inactive
same,outcome,[2],inactive
same,Potency,[3],inactive
same,Potency,[5],inactive
same,Potency,[6],inactive
same,Potency,[4],inactive
CC1CN(c2cc3c(cc2F)c(=O)c(C(=O)O)cn3-c2ccc(F)cc2F)CCN1 (stereo not given),"activity change, negative = inhibition",[1],-6.17% [at 4.53 µM]
same,"activity change, negative = inhibition",[2],-1.94% [at 4.53 µM]
same,Potency,[3],inactive
same,"activity change, negative = inhibition",[4],-15.5% [at 4.81 µM]
CCCCCCCCCCCCCCCC[N+](C)(C)Cc1ccccc1,Potency,[1],inactive
same,outcome,[2],inactive
same,Potency,[3],inactive
Cn1cc(S(C)=O)c(=O)c2ccc(F)cc21 (stereo not given),Potency,[1],inactive
same,outcome,[2],inactive
same,Potency,[3],inactive
same,Potency,[4],inactive
CC(=O)OC/C=C(C)/C=C/C=C(C)/C=C/C1=C(C)CCCC1(C)C,Potency,[1],inactive
same,outcome,[2],inactive
same,Potency,[3],inactive
same,Potency,[4],inactive
Nc1c2ccccc2nc2ccccc12,Potency,[1],inactive
same,outcome,[2],inactive
same,Potency,[3],13 µM (active)
CCNC(=O)NCCCOc1cccc(CN2CCCCC2)c1,Potency,[1],inactive
same,outcome,[2],inactive
same,Potency,[3],inactive
same,Potency,[4],inactive
Cc1cc(OCCOCC[N+](C)(C)Cc2ccccc2)ccc1C(C)(C)CC(C)(C)C,Potency,[1],inactive
same,outcome,[2],inactive
same,Potency,[3],inactive
CC(=O)Nc1c(I)c(NC(C)=O)c(I)c(C(=O)O)c1I,Potency,[1],inactive
same,outcome,[2],inactive
same,Potency,[3],inactive
same,Potency,[4],inactive
CC1c2ccccc2CN1NC(=O)c1ccc(Cl)c(S(N)(=O)=O)c1 (stereo not given),Potency,[1],inactive
same,outcome,[2],inactive
same,Potency,[3],inactive
same,Potency,[4],inactive
O=C1NC(c2cccc([N+](=O)[O-])c2)=CCN1c1ccccc1O,Potency,[1],inactive
same,outcome,[2],inactive
same,Potency,[3],inactive
same,Potency,[5],inactive
same,Potency,[6],inactive
same,Potency,[4],inactive
Oc1ccc(CCNCCCCCCNCCc2ccccc2)cc1O,Potency,[1],inactive
same,outcome,[2],inactive
same,Potency,[3],inactive
same,Potency,[4],inactive
CC(=O)N(CC(O)CO)c1c(I)c(C(=O)NCCO)c(I)c(C(=O)NCC(O)CO)c1I (stereo not given),Potency,[1],inactive
same,outcome,[2],inactive
same,Potency,[3],inactive
same,Potency,[4],inactive
COc1ccccc1OCC1CNC(=O)O1 (stereo not given),Potency,[1],inactive
same,outcome,[2],inactive
same,Potency,[3],inactive
same,Potency,[4],inactive
C[C@H]1NCc2cc(-c3ccc4c(=O)c(C(=O)O)cn(C5CC5)c4c3OC(F)F)ccc21,Potency,[1],inactive
same,outcome,[2],inactive
same,Potency,[3],inactive
same,Potency,[4],inactive
CN1C(CSCC(F)(F)F)Nc2cc(Cl)c(S(N)(=O)=O)cc2S1(=O)=O (stereo not given),Potency,[1],inactive
same,outcome,[2],inactive
same,Potency,[3],inactive
same,Potency,[4],inactive
O=C(CO)[C@@H](O)[C@H](O)[C@@H](O)CO,Potency,[1],inactive
same,outcome,[2],inactive
same,Potency,[3],inactive
same,Potency,[4],inactive
NCC(=O)O,Potency,[1],inactive
same,outcome,[2],inactive
same,Potency,[3],inactive
same,Potency,[4],inactive
O=C(O)CCC(=O)OC[C@@H](NC(=O)C(Cl)Cl)[C@H](O)c1ccc([N+](=O)[O-])cc1,Potency,[1],inactive
same,outcome,[2],inactive
same,Potency,[3],inactive
same,Potency,[4],inactive
C1=CC2C3C=CC(C3)C2C1 (stereo not given),Potency,[1],inactive
same,outcome,[2],inactive
same,Potency,[3],inactive
same,Potency,[4],inactive
N#C/C(=C1/SC[C@@H](c2ccc(Cl)cc2Cl)S1)n1ccnc1,Potency,[1],inactive
same,outcome,[2],inactive
same,Potency,[3],inactive
same,Potency,[4],inactive
O=P(O)(O)OCC(O)CO (stereo not given),Potency,[1],inactive
same,outcome,[2],inactive
same,Potency,[3],inactive
same,Potency,[4],inactive
O=C(c1ccccc1)c1ccccc1,Potency,[1],inactive
same,outcome,[2],inactive
same,Potency,[3],inactive
same,Potency,[4],inactive

# From PubChem BioAssay (NCATS)
